Holding throughout (test): DAPPL (digital affinity profiling via proximity ligation, sequencing); 10 mM Tris-HCl pH 7.5, 50 mM NaCl, 1 mM DTT, 4% glycerol, room temperature, 30 min; GST-TFs on glutathione beads, 16-mer random dsDNA library, 0.1% formaldehyde crosslink after washing; high values mean tight binding
One assay concerns the target T1, FEV (Homo sapiens, UniProt Q99581 1-238).
T1 sequence: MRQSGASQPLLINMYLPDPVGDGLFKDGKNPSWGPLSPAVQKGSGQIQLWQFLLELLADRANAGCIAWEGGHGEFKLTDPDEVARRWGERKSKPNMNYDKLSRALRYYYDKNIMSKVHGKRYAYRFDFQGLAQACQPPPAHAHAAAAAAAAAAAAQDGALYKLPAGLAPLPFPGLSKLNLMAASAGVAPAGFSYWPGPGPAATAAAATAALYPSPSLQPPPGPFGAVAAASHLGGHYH
The following applies: protein: recombinant; tags: N-terminal GST; dsDNA, one strand shown. Summed up: (§1)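 Yeast served to express human transcription factors as GST fusions, which were then captured on glutathione beads and labelled with DNA barcodes. Pooled with a tag-only sample, they were incubated with 200 nmole of a 16-mer random double-stranded DNA library for 30 min at room temperature in Tris/NaCl/DTT/glycerol buffer, washed, crosslinked with 0.1% formaldehyde, ligated by proximity, amplified by PCR and sequenced. Dividing each hexamer's read frequency for a factor by its frequency for the tag-only sample gives the binding signal.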

A further assay deals with ETV5 (Homo sapiens, UniProt P41161 1-510). As to conditions: protein: recombinant; tags: N-terminal GST; dsDNA, one strand shown. Summed up: as §1
ETV5, sequence (P41161 whole entry): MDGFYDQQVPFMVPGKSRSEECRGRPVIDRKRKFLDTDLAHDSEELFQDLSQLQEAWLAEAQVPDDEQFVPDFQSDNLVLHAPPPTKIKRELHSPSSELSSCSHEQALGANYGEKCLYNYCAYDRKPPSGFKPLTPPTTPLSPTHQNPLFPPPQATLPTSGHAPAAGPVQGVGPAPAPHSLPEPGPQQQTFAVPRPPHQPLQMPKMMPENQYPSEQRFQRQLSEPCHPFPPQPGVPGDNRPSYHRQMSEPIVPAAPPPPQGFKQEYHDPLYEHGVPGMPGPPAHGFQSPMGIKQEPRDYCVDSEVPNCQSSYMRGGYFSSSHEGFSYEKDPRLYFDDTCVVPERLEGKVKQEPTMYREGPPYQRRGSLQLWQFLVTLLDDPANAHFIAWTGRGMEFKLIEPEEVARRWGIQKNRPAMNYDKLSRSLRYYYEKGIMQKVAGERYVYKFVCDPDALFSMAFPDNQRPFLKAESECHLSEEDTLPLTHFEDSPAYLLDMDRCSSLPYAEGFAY
The target in the next assay is HSF1 (Homo sapiens, UniProt Q00613 1-529). As to conditions: protein: recombinant; tags: N-terminal GST; chain copies: 3; dsDNA, one strand shown. A digest of the protocol:
as §1

Another assay deals with T2, SPIC (Homo sapiens, UniProt Q8N5J4 1-248).
T2 sequence: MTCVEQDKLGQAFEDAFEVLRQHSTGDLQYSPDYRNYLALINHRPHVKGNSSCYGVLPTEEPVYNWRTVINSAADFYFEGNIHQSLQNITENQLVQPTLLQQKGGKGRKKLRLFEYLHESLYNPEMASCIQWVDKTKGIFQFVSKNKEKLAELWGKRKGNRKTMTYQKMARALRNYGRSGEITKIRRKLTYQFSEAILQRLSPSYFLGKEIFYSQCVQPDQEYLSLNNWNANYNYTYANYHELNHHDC
The following applies: protein: recombinant; tags: N-terminal GST; dsDNA, one strand shown. Summed up:
as §1

For another assay, the target named is ELF4 (Homo sapiens, UniProt Q99607 1-663). The following applies: protein: recombinant; tags: N-terminal GST; dsDNA, one strand shown. Summed up: as §1
ELF4, sequence (Q99607 whole entry): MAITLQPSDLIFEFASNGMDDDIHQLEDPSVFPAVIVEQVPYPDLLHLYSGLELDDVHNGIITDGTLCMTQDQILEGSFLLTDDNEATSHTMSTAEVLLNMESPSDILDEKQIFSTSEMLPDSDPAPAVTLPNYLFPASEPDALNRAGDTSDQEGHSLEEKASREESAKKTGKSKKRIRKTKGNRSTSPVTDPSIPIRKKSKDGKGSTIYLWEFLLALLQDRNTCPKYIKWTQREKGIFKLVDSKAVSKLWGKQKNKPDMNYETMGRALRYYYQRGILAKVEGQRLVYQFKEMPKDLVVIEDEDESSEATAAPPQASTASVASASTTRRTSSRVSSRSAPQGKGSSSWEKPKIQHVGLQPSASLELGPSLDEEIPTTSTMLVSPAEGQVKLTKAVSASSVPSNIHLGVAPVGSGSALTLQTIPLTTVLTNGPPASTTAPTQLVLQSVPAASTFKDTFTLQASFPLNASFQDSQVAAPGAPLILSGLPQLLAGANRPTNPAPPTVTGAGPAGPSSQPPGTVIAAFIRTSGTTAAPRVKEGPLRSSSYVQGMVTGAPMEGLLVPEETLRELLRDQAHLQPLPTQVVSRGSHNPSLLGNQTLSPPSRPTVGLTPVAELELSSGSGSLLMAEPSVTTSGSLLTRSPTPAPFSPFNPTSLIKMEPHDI
In the next assay the target is T3, ELK4 (Homo sapiens, UniProt P28324-2 1-405).
T3 sequence: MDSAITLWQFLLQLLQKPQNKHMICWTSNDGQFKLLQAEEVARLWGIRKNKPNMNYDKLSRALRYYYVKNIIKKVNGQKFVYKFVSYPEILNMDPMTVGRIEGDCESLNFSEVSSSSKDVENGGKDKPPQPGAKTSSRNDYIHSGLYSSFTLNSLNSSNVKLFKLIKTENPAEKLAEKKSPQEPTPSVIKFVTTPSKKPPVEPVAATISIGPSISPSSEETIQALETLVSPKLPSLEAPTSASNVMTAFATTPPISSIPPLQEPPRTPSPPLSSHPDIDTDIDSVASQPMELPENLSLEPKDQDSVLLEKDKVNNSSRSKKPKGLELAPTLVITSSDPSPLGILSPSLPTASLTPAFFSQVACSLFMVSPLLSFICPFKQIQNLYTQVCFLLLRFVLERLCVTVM
The following applies: protein: recombinant; tags: N-terminal GST; dsDNA, one strand shown. A digest of the protocol:
as §1

The target in another assay is T4, ETV2 (Homo sapiens, UniProt O00321 1-342).
T4 sequence: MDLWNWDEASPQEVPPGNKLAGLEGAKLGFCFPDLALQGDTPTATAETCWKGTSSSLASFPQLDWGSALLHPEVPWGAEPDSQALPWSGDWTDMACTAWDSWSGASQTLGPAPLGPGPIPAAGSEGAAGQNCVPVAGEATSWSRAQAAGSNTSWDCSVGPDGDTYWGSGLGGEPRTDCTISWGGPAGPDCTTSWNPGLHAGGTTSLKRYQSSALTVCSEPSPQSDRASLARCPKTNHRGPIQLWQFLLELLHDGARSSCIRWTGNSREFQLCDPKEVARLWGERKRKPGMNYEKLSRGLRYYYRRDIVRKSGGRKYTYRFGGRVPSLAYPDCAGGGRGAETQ
As to conditions: protein: recombinant; tags: N-terminal GST; dsDNA, one strand shown. A digest of the protocol: as §1

The next assay concerns the target T5, ELF3 (Homo sapiens, UniProt P78545 1-371).
T5 sequence: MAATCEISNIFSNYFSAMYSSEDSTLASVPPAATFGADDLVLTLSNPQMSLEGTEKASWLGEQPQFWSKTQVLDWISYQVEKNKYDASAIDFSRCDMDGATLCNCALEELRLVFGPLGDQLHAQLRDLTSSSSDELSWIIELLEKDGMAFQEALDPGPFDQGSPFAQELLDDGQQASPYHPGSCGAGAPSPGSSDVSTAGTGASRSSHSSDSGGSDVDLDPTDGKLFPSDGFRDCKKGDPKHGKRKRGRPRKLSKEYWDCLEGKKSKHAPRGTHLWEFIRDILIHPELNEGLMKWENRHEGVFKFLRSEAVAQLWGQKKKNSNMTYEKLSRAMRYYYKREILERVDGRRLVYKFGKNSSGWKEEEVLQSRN
The following applies: protein: recombinant; tags: N-terminal GST; dsDNA, one strand shown. A digest of the protocol: as §1

In a further assay the target is CRX (Homo sapiens, UniProt O43186 1-299). The following applies: protein: recombinant; tags: N-terminal GST; dsDNA, one strand shown. A digest of the protocol: as §1
CRX, sequence (O43186 whole entry): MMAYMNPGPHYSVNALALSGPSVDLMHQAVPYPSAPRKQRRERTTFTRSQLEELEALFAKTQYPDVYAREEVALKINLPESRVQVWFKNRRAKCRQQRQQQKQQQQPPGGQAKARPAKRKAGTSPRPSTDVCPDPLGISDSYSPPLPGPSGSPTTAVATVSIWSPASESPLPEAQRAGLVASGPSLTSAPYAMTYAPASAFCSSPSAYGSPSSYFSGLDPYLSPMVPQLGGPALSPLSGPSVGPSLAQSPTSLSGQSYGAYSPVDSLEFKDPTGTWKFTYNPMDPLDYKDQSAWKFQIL
The next assay addresses ETV1 (Homo sapiens, UniProt P50549 1-477). As to conditions: protein: recombinant; tags: N-terminal GST; dsDNA, one strand shown. Summed up:
as §1

The target in a further assay is T6, ERF (Homo sapiens, UniProt P50548 1-548).
T6 sequence: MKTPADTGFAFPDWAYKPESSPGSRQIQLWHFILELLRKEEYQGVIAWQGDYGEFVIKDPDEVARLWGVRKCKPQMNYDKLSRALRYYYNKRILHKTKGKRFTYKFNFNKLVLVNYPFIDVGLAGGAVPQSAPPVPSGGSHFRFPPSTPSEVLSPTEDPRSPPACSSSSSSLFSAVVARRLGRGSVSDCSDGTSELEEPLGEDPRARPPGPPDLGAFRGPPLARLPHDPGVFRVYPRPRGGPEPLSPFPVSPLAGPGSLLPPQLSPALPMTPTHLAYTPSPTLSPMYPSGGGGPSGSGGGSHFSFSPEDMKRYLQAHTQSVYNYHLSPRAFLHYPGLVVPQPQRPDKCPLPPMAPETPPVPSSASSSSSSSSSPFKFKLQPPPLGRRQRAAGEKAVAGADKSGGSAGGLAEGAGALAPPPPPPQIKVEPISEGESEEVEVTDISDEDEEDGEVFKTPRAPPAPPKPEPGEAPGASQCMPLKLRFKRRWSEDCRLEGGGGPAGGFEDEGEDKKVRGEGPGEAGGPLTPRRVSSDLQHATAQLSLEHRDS
The following applies: protein: recombinant; tags: N-terminal GST; dsDNA, one strand shown. A digest of the protocol:
as §1

The target of another assay is T7, ETV3L (Homo sapiens, UniProt Q6ZN32 1-361).
T7 sequence: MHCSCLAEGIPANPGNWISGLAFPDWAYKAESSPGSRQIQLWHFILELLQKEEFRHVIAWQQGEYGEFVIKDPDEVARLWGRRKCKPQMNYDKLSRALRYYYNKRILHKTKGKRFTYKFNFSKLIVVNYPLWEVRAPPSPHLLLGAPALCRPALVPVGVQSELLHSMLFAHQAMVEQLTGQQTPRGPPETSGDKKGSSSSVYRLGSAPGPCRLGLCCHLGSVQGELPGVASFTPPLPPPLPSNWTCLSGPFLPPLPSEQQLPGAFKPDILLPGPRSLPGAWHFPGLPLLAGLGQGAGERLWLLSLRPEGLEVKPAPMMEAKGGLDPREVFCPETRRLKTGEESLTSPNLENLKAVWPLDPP
As to conditions: protein: recombinant; tags: N-terminal GST; dsDNA, one strand shown. Summed up:
as §1

The target in another assay is T8, ETS2 (Homo sapiens, UniProt P15036 1-469).
T8 sequence: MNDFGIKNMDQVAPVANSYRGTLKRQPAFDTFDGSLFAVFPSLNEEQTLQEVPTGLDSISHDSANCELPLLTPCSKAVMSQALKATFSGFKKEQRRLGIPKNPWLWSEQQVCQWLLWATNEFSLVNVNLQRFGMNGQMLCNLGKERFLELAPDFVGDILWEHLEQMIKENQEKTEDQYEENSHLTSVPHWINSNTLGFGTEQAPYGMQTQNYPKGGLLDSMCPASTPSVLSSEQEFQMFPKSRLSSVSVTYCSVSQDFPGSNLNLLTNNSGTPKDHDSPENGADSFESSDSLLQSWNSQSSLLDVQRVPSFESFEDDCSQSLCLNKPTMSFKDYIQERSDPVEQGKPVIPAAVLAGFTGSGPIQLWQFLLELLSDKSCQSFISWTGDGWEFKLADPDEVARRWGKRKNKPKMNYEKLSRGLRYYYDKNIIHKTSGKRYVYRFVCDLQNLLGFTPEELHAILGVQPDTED
As to conditions: protein: recombinant; tags: N-terminal GST; dsDNA, one strand shown. Summed up: as §1

A further assay has as its target T9, SPDEF (Homo sapiens, UniProt O95238 1-335).
T9 sequence: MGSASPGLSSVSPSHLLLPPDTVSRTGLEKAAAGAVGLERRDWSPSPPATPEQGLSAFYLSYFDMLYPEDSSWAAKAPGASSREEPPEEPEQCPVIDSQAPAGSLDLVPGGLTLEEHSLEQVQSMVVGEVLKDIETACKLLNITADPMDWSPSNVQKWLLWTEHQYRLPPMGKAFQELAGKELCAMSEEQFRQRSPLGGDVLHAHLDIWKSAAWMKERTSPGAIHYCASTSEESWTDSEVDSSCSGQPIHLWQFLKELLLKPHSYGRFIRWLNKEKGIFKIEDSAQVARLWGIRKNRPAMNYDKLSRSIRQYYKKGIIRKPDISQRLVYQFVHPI
The following applies: protein: recombinant; tags: N-terminal GST; dsDNA, one strand shown. A digest of the protocol: as §1

The target in a further assay is T10, ETV7 (Homo sapiens, UniProt Q9Y603 1-341).
T10 sequence: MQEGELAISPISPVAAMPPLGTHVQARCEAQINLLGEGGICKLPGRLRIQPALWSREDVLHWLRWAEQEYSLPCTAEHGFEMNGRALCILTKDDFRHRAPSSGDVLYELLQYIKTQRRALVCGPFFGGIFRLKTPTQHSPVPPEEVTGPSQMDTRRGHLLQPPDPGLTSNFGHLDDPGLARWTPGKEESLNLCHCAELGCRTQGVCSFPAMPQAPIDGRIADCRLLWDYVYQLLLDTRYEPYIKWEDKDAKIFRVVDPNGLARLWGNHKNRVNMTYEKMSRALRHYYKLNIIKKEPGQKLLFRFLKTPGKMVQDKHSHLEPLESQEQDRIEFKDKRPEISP
The following applies: protein: recombinant; tags: N-terminal GST; dsDNA, one strand shown. Summed up:
as §1

A further assay addresses T11, ELF5 (Homo sapiens, UniProt Q9UKW6-2 1-255).
T11 sequence: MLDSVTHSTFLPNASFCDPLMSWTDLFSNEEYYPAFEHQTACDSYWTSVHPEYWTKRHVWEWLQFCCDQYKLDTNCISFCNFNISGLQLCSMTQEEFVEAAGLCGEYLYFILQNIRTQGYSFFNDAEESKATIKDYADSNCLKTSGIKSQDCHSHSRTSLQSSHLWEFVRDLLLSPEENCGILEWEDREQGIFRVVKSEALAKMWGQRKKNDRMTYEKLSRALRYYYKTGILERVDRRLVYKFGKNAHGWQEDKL
The following applies: protein: recombinant; tags: N-terminal GST; dsDNA, one strand shown. Summed up: as §1

A further assay addresses T12, ETV3 (Homo sapiens, UniProt P41162-2 1-143).
T12 sequence: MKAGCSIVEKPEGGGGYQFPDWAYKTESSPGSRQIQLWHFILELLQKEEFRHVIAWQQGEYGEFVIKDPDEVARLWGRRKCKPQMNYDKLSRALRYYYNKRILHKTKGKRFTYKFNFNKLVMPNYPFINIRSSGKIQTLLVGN
As to conditions: protein: recombinant; tags: N-terminal GST; dsDNA, one strand shown. Summed up:
as §1

Another assay deals with ETV6 (Homo sapiens, UniProt P41212 1-452). The following applies: protein: recombinant; tags: N-terminal GST; dsDNA, one strand shown. A digest of the protocol:
as §1

HSF1, sequence (Q00613 whole entry): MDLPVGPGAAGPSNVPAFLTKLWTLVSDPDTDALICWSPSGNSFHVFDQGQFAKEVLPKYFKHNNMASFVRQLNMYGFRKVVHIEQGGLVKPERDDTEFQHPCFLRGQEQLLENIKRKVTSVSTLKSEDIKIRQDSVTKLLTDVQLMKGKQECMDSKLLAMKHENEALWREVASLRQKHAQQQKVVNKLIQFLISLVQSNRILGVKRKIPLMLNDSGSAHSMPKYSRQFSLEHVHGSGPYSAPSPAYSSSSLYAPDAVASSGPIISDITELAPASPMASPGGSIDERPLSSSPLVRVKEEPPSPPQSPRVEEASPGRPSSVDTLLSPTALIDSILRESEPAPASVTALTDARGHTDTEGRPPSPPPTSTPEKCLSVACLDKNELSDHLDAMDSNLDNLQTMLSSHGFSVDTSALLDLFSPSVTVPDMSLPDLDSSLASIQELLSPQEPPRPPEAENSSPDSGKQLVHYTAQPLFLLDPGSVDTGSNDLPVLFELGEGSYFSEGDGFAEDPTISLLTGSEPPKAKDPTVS
ETV6, sequence (P41212 whole entry): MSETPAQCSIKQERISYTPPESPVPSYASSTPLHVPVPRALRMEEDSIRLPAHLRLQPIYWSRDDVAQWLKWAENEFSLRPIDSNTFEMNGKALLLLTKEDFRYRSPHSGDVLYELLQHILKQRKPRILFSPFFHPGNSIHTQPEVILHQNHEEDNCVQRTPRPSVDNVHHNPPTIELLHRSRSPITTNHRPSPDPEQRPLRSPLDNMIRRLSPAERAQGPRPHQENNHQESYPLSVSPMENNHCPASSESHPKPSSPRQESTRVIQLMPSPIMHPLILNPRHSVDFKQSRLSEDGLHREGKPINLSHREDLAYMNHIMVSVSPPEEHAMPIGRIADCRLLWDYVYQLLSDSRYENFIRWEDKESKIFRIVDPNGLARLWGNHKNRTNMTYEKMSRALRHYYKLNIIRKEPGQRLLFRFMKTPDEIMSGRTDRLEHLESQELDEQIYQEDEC
ETV1, sequence (P50549 whole entry): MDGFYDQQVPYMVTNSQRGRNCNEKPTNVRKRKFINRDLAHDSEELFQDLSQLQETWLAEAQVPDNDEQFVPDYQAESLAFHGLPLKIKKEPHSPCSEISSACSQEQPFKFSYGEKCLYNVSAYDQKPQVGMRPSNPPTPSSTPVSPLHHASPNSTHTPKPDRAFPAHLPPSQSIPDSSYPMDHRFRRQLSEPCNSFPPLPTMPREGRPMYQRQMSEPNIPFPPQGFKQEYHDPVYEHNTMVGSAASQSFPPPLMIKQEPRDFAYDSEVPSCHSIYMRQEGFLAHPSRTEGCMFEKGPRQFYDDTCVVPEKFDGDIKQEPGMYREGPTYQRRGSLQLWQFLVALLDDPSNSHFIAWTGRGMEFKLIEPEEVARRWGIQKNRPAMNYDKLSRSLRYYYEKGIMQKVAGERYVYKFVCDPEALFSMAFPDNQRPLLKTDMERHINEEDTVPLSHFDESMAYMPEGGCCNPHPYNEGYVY

With TGCGCT, the binding signal in the assay with FEV is 1.25 fold enrichment (6-mer frequency, TF over GST control); with ETV5 it was 1.28 fold enrichment (6-mer frequency, TF over GST control); in the assay with HSF1, 1.07 fold enrichment (6-mer frequency, TF over GST control); with SPIC it was 1.24 fold enrichment (6-mer frequency, TF over GST control); in the assay with ELF4, 1.19 fold enrichment (6-mer frequency, TF over GST control); in the assay with ELK4 it was 1.46 fold enrichment (6-mer frequency, TF over GST control). The binding signal was 1.35 fold enrichment (6-mer frequency, TF over GST control) with ETV2; 1.04 fold enrichment (6-mer frequency, TF over GST control) with ELF3; 1.2 fold enrichment (6-mer frequency, TF over GST control) in the assay with CRX; 1.17 fold enrichment (6-mer frequency, TF over GST control) with ETV1; 1.33 fold enrichment (6-mer frequency, TF over GST control) with ERF; 1.21 fold enrichment (6-mer frequency, TF over GST control) in the assay with ETV3L. Also, the binding signal with ETS2 is 1.43 fold enrichment (6-mer frequency, TF over GST control); with SPDEF, 1.19 fold enrichment (6-mer frequency, TF over GST control); in the assay with ETV7 it was 1.17 fold enrichment (6-mer frequency, TF over GST control); with ELF5 it was 1.15 fold enrichment (6-mer frequency, TF over GST control); with ETV3 it was 1.24 fold enrichment (6-mer frequency, TF over GST control); in the assay with ETV6, 1.24 fold enrichment (6-mer frequency, TF over GST control).

The values above are taken from PMC7862700, “An all-to-all approach to the identification of sequence-specific readers for epigenetic DNA modifications on cytosine”.
